# From PubChem BioAssay (NCI)
# About 83,000 compounds went through this panel and 20% of them were active in at least one assay; those are over-represented in the sample as a whole.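 Cells were grown in 96-well plates and exposed to the test compound at a single concentration for 48 hours; results are reported as percent growth, with values below 10 considered active.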 Unmarked numbers belong to inactive results. Calls of active or inactive are those of the source.
# Tested on: OVCAR-4 ovarian
# Test: NCI-60 one-dose screen, 48 h (100 = growth as untreated, 0 = no growth, -100 = all killed)
# Conditions: 10 µM unless noted
# Protocol: Growth inhibition of the OVCAR-4 human tumor cell line is measured as a screen for anti-cancer activity. Cells are grown in 96 well plates and exposed to the test compound for 48 hours. Compounds are tested at a single concentration, which is 10^-5 M for most compounds. The reported endpoint is percent growth (GI% or GIPRCNT), where numbers from 0 - 100% represent growth inhibition, and numbers from -100% - 0 represent cell death. For example, a value of 40 represents 60% growth inhibition. A value of 0 means no net growth occurred over the course of the experiment. A value of -40 indicates 40% of cells at the beginning of the experiment died by the end of the experiment. A value of -100 means all cells are dead at the end of the experiment.
# NCI-60 Human Tumor Cell Lines Screen was performed using the standard one-dose NCI protocol, which is described in more detail at https://dtp.cancer.gov/discovery_development/nci-60/default.htm.
# Compounds with GIPRCNT values below 10 were considered active. Activity score was based on GIPRCNT using the following formula: […]
# Score is 0 for GIPRCNT values of 100 or above, 50 for GIPRCNT values of 0, and 100 for GIPRCNT values of -100.
row,Structure (SMILES),growth
1,CNc1ccc(C(=O)CC(O)CCC(C)C2OC(=O)CC(O)CC(=O)CC(O)CC(O)CC(O)CC(O)CC3(O)CC(O)C(C(=O)OC)C(CC(O[C@@H]4O[C@H](C)[C@@H](O)[C@H](N)[C@@H]4O)/C=C/C=C/C=C/C=C/C=C/C=C/C=C/C2C)O3)cc1 (stereo not given in full),-10.5% (active)
2,CC1CC=CCC12C(=O)NC(=S)NC2=O (stereo not given),105%
3,Cc1ccccc1O,101%
4,ClCCN(CCCl)c1ccc(C=NCCc2c[nH]c3ccccc23)cc1,92.9%
5,O=[N+]([O-])c1cccc([As]=[As]c2cccc([N+](=O)[O-])c2)c1 (stereo not given),-99.2% (active)
6,COc1cc(C2CC(=O)Nc3nc(N)[se]c32)c(OC)c2c1OCO2 (stereo not given),96.3%
7,COc1cc(C2=NN(c3ccccc3)C(c3sc(N(CCCl)CCCl)nc3Cl)C2)cc(OC)c1OC (stereo not given),87.5%
8,CC1(C)N=C(N)N=C(N)N1c1ccc(OCCCCNC(=O)Nc2cccc(S(=O)(=O)F)c2)c(Cl)c1,97.1%
9,O=C1NC(=S)NC(=O)C1=Cc1ccccc1,114%
10,O=CN1N=C(c2ccccc2)CC1c1sc(N(CCCl)CCCl)nc1Cl (stereo not given),96.2%
11,O1[As]2O[As]3O[As]1O[As](O2)O3,26.1%
12,NC(=O)C(Br)CBr (stereo not given),-100% (active)
13,O=C(CCl)NCNC(=O)CCl,77.4%
14,O=C(/C=C/c1ccccc1)N[C@@H](CO)Cc1cnc[nH]1,96.8%
15,COc1cc2c(cc1OC)CN(C)C(C)C2 (stereo not given),103%
16,CCC(C)(C)O,111%
17,N#C[Se]CCN1C(=O)C2C(C1=O)[C@H]1C=C[C@@H]2S1 (stereo not given in full),25.3%
18,CC(=O)C1CCC2C3CC=C4CC(OC(=O)Cc5ccc(N(CCCl)CCCl)cc5)CCC4(C)C3CCC12C (stereo not given),99.4%
19,Cc1cc(NC(=O)NCCOc2ccc(N3C(N)=NC(N)=NC3(C)C)cc2Cl)ccc1S(=O)(=O)F,71.5%
20,CO[C@@H]1[C@H](OC(=O)NC(=O)CCl)CC[C@]2(CO2)[C@H]1[C@@]1(C)O[C@@H]1CC=C(C)C,47.8%

row,Structure (SMILES),growth
1,CO[C@@H](c1ccccc1Cl)[C@H](C)OC(N)=O,112%
2,O=C(O)C1[O][Sb][O]C1C(=O)O (stereo not given),99.2%
3,COC(=O)C1CC2c3ccccc3C1c1ccccc12 (stereo not given),106%
4,COc1ccc(CN2CCN(Cc3ccccc3)CC2)c(O)c1,99.8%
5,CC(C)N=C(NC(C)C)N1CC1,104%
6,CC(=O)Oc1ccc(Cl)cc1,97.3%
7,CC(C)[C@]12O[C@H]1[C@@H]1O[C@]13[C@]1(O[C@H]1C[C@H]1C4=C(CC[C@@]13C)C(=O)OC4)[C@@H]2OC(=O)OC(C)(C)C,29.3%
8,c1ccc(CCN2CCCCC2Cc2ccccc2)cc1 (stereo not given),115%
9,C=C=[CH][Sn]([c]1ccccc1)([c]1ccccc1)[c]1ccccc1,-40.2% (active)
10,Cc1cc(NC(=O)/C=C/c2ccc([N+](=O)[O-])cc2)ccc1S(=O)(=O)F,103%
11,CCOC(=O)/C(C#N)=C/c1ccc(N(CCCl)CCCl)cc1,61.5%
12,N#[N+]c1nc2nc(N)[nH]c(=O)c2[nH]1,105%
13,CC(N)Cc1ccc(O)cc1 (stereo not given),124%
14,N#C[Se]CCCNS(=O)(=O)C1CC2C=CC1C2 (stereo not given),10%
15,C1CN1c1nc(N2CC2)nc(N2CC2)n1,44.6%
16,CC(CC(C#N)(c1ccccc1)c1ccccc1)N1CCOCC1 (stereo not given),108%
17,CCOC(=O)Nc1cc(Cl)c([N+](=O)[O-])c(NC(=O)OCC)n1,112%
18,CC(C)(NC(=O)c1nn(CCCCCF)c2ccccc12)c1ccccc1,88.5%
19,Cc1cccc(N=C2c3cc([N+](=O)[O-])ccc3-c3c2cc([N+](=O)[O-])cc3[N+](=O)[O-])c1,71.3%
20,O=C1NC(=O)C(Cc2ccccc2)(Cc2ccccc2)C(=O)N1,95.7%
